Screening data deposited in PubChem BioAssay by National Center for Advancing Translational Sciences (NCATS).
NPC1 promoter act: qHTS Assay for NPC1 Promoter Activators; Potency, µM (series often up to 9.22 µM), without a hit: top-dose activation, actives largely listed as activators; Huh7 NPC1 promoter luciferase reporter, 24 h; hit rate 2.4% among 320,000; also: % of control where 0% means no effect; nearly all actives have a fitted effect of over 60% in size
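Quantitative HTS used a cell-based reporter: Huh7 cells stably bearing the NPC1 promoter upstream of luciferase were treated with compounds for 24 h, and promoter activation was read as luminescence.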
FLuc counter: qHTS profiling assay for firefly luciferase inhibitor/activator using purifed enzyme and Km concentrations of substrates (counterscreen for miR-21 project); Potency, µM (titrated, usually from 57.5 µM), for inactives: at the highest dose activity change, negative = inhibition, hits mostly inhibitors; Luciferin 4-monooxygenase (Photinus pyralis), P08659; hit rate 6.9% among 360,000; purified FLuc, Km substrates, luminescence inhibition; AID 588342, 2011;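 also: plate controls were vehicle for no effect and reference inhibitor for full effect; nearly all actives have a fitted effect of over 55% in size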
Target sequence (P08659 whole entry, looked up): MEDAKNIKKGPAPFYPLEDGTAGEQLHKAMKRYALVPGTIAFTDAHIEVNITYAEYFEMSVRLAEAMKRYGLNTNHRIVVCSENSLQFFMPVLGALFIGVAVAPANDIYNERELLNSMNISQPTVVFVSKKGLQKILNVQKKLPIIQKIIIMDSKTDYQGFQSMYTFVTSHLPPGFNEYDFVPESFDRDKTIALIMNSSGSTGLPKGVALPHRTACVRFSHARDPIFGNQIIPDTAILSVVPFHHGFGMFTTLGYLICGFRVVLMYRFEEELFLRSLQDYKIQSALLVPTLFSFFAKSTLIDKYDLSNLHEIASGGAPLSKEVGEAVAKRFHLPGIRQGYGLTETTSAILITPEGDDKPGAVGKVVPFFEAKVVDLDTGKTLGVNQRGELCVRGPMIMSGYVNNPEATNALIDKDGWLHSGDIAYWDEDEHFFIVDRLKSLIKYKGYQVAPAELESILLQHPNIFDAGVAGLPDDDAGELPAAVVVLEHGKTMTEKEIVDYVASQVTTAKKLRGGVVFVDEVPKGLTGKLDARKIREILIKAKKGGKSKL
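Biochemical qHTS of compounds, final roughly 60 µM downward over six points, against 10 nM purified firefly luciferase using Km concentrations of substrates (10 uM D-luciferin, 10 uM ATP) in Tris acetate pH 7.5 buffer; luminescence output.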
ELG1 genotoxic: qHTS screen for small molecules that induce genotoxicity in human embryonic kidney (HEK293T) cells expressing luciferase-tagged ELG1 | hit rate 1.3% among 330,000 | HEK293T ELG1-luciferase reporter, luminescence, 16 h | Potency, µM (series often up to 46 µM), for the others: at the highest dose activity change, positive = activation, hits mostly activators; also: % of control where 0% means no effect; nearly all actives have a fitted effect of over 60% in size
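Quantitative HTS format in 1536-well plates. HEK293T ELG1-luciferase reporter cells receive test compound and are incubated 16 hr at 37 °C, 5% CO2; ONE-Glo added, 30 min room temperature, then luminescence read.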
SMN2 splice enh: qHTS Assay for Enhancers of SMN2 Splice Variant Expression | Potency, µM (top dose mostly 46.1 µM), for inactives: at the highest dose activity change, positive = activation, most hits filed as activators | AID 1458, 2008 | hit rate 2.8% among 210,000 | HEK293 SMN2-luciferase splicing reporter, luminescence, 30-36 h; also: % of control where 0% means no effect; nearly all actives have a fitted effect of over 55% in size
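qHTS luciferase splicing reporter: luminescence rises when SMN2 exon 7 is included in transfected HEK293 cells. Compound exposure lasted 30-36 h at 37C, with 4.5 mM final sodium butyrate as control, followed by a ONE-Glo read.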
Rab9 prom act: qHTS Assay for Rab9 Promoter Activators; Huh7 Rab9 promoter-luciferase reporter, luminescence, 24 h; Potency, µM (top dose mostly 9.22 µM), for the others: at the top dose activation, negative = inhibition, usual class: activators; hit rate 2.8% among 320,000; also: % of control where 0% means no effect; nearly all actives have a fitted effect of over 60% in size
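Measured in stably transfected Huh7 cells bearing a Rab9 promoter–luciferase construct: 24 h compound treatment at 37 °C, followed by luminescence detection.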
KinaseGlo FLuc: Counterscreen for Luciferase (Kinase-Glo TM) Inhibition; AID 1379, 2008; Kinase-Glo luciferase, ATP luminescence, 8 min; hit rate 0.28% among 200,000; Luciferin 4-monooxygenase (Photuris pensylvanica), Q27757; Potency, µM (top dose mostly 38.3 µM), without a hit: at the highest dose activity change, negative = inhibition, most hits filed as inhibitors; also: % is scaled to controls: 0 for no effect and ±100 for the full control effect; nearly all actives have a fitted effect of over 60% in size
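Compounds were added to a substrate mix at pH 7.2 (50 mM imidazole, 10 uM ATP, within the enzyme's linear range), followed by Kinase-Glo detection reagent; luminescence was measured after 8 minutes at ambient temperature.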
* hit, by the source's call; ? = inconclusive; . = no result shown. A selection: hits, their analogues and other compounds. The true share with any hit is near 7.5%. Calls follow the shape of the dose curve; as a rule, active = well fitted curve in the direction sought with a large enough effect; inconclusive = small, poorly fitted or top-dose-only effect, or another doubt; inactive = no such curve, though single readings can be large; an effect the other way counts as inactive or inconclusive. Potency is read from the fitted curve at half-maximal effect.

SMILES	NPC1 promoter act	FLuc counter	ELG1 genotoxic	SMN2 splice enh	Rab9 prom act	KinaseGlo FLuc
COc1ccc(/C=C/C(=O)Nc2cc(=O)n(C)c(=O)n2C)cc1	1.0%	9.53µM*	13.1%	6.6%	-1.3%	-6.9%
CC(=O)N1CCC2(CCCN(c3ccccn3)C2)CC1	.	.	.	-3.3%	.	1.4%
Cc1cc(C)cc(-n2cnc3cc(C(=O)NCCc4ccccc4)ccc32)c1	.	-16.9%	.	.	.	.
Cc1ccc(C(=O)NCCC(C)C)cc1NC(=O)c1nsc2ccccc12	.	0.4%	.	.	.	.
O=C(O)C/C(=C\c1cc2c(cc1Br)OCO2)c1nc2ccccc2s1	-1.9%	-6.0%	-0.2%	.	-6.0%	.
CC(C)COC(=O)N1CCCC1C(=O)O (stereo unspecified)	7.1%	0.6%	3.8%	11.0%	3.16µM*	-0.6%
CCOc1ccc(CC(=O)Nc2c(C(=O)c3ccc(F)cc3)oc3ccc(Cl)cc23)cc1OCC	.	-1.7%	.	-4.8%	.	.
Cc1ccc(NC(=O)Nc2cccc([N+](=O)[O-])c2)cc1F	?	10.7µM*	2.4%	.	16.9%	.
N#Cc1cccc(NC(=O)C2CCN(c3cnccn3)CC2)c1	.	-7.0%	.	.	.	.
Cc1c(NC(=O)COc2ccc(C(C)C)cc2)c(=O)n(-c2ccccc2)n1C	0.3%	-0.6%	2.6%	.	-6.6%	.
O=C(CSc1nc(O)c(C2CCCCC2)c(=O)[nH]1)NCC1CCCO1 (stereo unspecified)	-3.2%	15.1µM*	2.4%	1.7%	10.4%	1.6%
COc1ccc(NCc2nc3ccccc3n2C)cc1	1.78µM*	10.7µM*	5.17µM*	.	2.24µM*	.
Cc1nc2nc(-c3ccc(F)cc3)cn2nc1C	?	2.13µM*	1.64µM*	.	0.282µM*	.
COc1cc(C(C)=O)ccc1OCC(=O)OCC(=O)c1cc(C)n(CC2CCCO2)c1C (stereo unspecified)	0.3%	?	2.4%	.	-4.5%	.
Brc1ccc(-c2cnc(-c3cccs3)o2)cc1	?	5.36µM*	?	?	3.98µM*	-3.4%
COc1ccc(-n2nc(C(=O)NCC(=O)NC(C)C)c3ccccc3c2=O)cc1	1.6%	0.5%	-4.2%	.	1.3%	.
COc1ccc(C(=O)NC2(C(F)(F)F)C(=O)NC(C)=C2C#N)cc1 (stereo unspecified)	.	-6.8%	.	4.0%	.	.
COc1ccc2c(c1)cc1c(=O)n(CC(=O)NC3CCCCC3)nc(C)n12	.	-2.8%	.	1.6%	.	.
COc1cccc(-c2nnc(-c3ccccc3NC(=O)c3cccc(C(F)(F)F)c3)o2)c1	.	-10.2%	.	5.3%	.	.
CCC(Sc1nncn1C)C(=O)Nc1nnc(-c2ccccc2Cl)s1 (stereo unspecified)	15.6%	-19.9%	?	22.4%	3.4%	-0.3%
CC(C)(C)c1ccc(OCCC(=O)OCC(=O)NC(=O)NC2CCCC2)cc1	-0.4%	?	-43.6%	.	16.2%	.
CCc1ccc2c(c1)C(c1ccc([N+](=O)[O-])cc1)=NNC(c1ccc(C)cc1)=N2	0.8%	-1.6%	15.4%	3.1%	-12.4%	-3.2%
COc1ccccc1N=Nc1c(C)[nH]n(-c2ccccc2)c1=O	?	10.7µM*	-3.4%	.	?	.
COc1ccc(-n2nc(C(=O)NCC(=O)N3CCN(c4ccc(F)cc4)CC3)c3ccccc3c2=O)c(OC)c1	16.9%	1.69µM*	13.2%	.	21.7%	.
CCC(=NCc1ccco1)c1c(C(F)(F)F)[nH]n(-c2nc3ccccc3s2)c1=O	?	7.57µM*	9.2µM*	17.1%	?	-8.1%
SMILES	NPC1 promoter act	FLuc counter	ELG1 genotoxic	SMN2 splice enh	Rab9 prom act	KinaseGlo FLuc
Cc1ccc(Cl)cc1NC(=O)CCCN1C(=O)CCn2nc(-c3cn(C)c4ccccc34)cc21	.	-0.8%	.	.	.	.
Brc1ccc2nc(-c3c[nH]c4ccccc34)cn2c1	2.24µM*	1.51µM*	?	10µM*	1µM*	-6.9%
Cc1ccc(C2(C(=O)N3CCC(n4nc(-c5ccccc5)oc4=O)CC3)CC2)cc1	-4.1%	-0.5%	-2.6%	.	-2.7%	.
S=C(Nc1ccc(-c2nc3ccccc3[nH]2)cc1)Nc1cccnc1	?	13.5µM*	?	.	1.41µM*	.
CCOC(=O)c1ccc(NC(=O)CSc2nccn2-c2ccc(OCC)cc2)cc1	.	-6.5%	.	-4.4%	.	.
NC(N)=Nc1nc2cc([N+](=O)[O-])ccc2o1	-1.3%	?	10.2%	.	8.9%	-2.7%
Cc1cc(C)c2sc(N3CCN(C(=O)C4CC4)CC3)nc2c1	.	12µM*	.	.	.	.
COc1cccc(C2CC(=O)Nc3cc4c(cc32)OCCO4)c1OC (stereo unspecified)	.	-9.0%	.	-15.1%	.	.
CN(C)c1ccc(CNC(=O)c2ccccc2NC(=O)c2nsc3ccccc23)cc1	.	-17.7%	.	.	.	.
CN1C(C(=O)c2ccccc2)=C(NC(=O)c2ccccc2Br)c2ccccc2S1(=O)=O	.	2.2%	.	-7.4%	.	.
CCOC(=O)Nc1sc2c(c1C(N)=O)CCC(C)C2 (stereo unspecified)	1.1%	?	13.4%	.	9.3%	-0.6%
COc1ccc(CCn2c(O)cc3nn(-c4nc5ccccc5s4)c(=O)c-3c2C)cc1	2.82µM*	9.53µM*	13.7%	.	?	.
COc1ccc(Cn2c(=O)[nH]c3cc(C(=O)N4CCN(c5cc(Cl)ccc5C)CC4)ccc3c2=O)cc1	.	2.9%	.	11.1%	.	.
O=C(N/N=C/c1ccc2c(c1)OCO2)C1COc2ccccc2O1 (stereo unspecified)	0.6%	16.9µM*	3.4%	12.7%	15.4%	-0.7%
O=C(Nc1ccc([N+](=O)[O-])cc1)c1ccccc1F	?	?	22.5%	15.8µM*	2.82µM*	2.0%
CCc1c(C)nc2ncnn2c1Nc1ccc(C(C)=O)cc1	26.7%	26.9µM*	18.4µM*	16.4%	12.9%	2.7%
CN(CCCS(=O)(=O)[O-])c1ccc(/C=C/c2ccc3ccccc3[n+]2C)cc1	-4.7%	-11.3%	-0.6%	.	-3.4%	.
Cn1c(=O)c2cn(-c3ccc4c(c3)OCCO4)cc2n(C)c1=O	?	?	11.2µM*	?	?	-4.1%
O=C(NC(=S)Nc1nc2ccc(F)cc2s1)c1ccco1	5.7%	1.35µM*	?	10µM*	2.51µM*	-2.3%
